For the test, the system named is E. coli TESEC Mtb Alr. In words: growth (OD600 after 10 h); higher = more growth (less inhibition). Particulars: compound 0.1 mM. Here is the method: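 TESEC Mtb Alr E. coli, or the Alr+ wild-type control, in 384-well plates with Prestwick library compounds at 0.1 mM and 1% DMSO, across arabinose induction levels of 1E3 to 1E7 nM. Growth is read as OD600 after 10 h at 37 °C in triplicate biological replicates.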

Where [1] appears, read: arabinose 1000 nM, raw OD600 reference: median of DMSO wells 0.294, cell-free background 0.041.
Where [2] appears, read: arabinose 10000 nM, raw OD600 reference: median of DMSO wells 0.264, cell-free background 0.041.
The mark [3] stands for this setting: arabinose 100000 nM, raw OD600 reference: median of DMSO wells 0.201, cell-free background 0.041.
Setting [4] is: arabinose 1000000 nM, raw OD600 reference: median of DMSO wells 0.193, cell-free background 0.041.
The mark [5] stands for this setting: arabinose 10000000 nM, raw OD600 reference: median of DMSO wells 0.146, cell-free background 0.041.

Each structure is given as a SMILES string. Where a name gives a salt, the structure may show the parent alone. ± gives the standard deviation of the averaged measurements.

Consider `CC(=O)N(CC(O)CN(C(C)=O)c1c(I)c(C(=O)NCC(O)CO)c(I)c(C(=O)NCC(O)CO)c1I)c1c(I)c(C(=O)NCC(O)CO)c(I)c(C(=O)NCC(O)CO)c1I` (stereo not given) [Iodixanol], for which the growth reads like this: under setting [1], 0.303 ± 0.015; under setting [2], 0.26 ± 0.0054; under setting [3], 0.182 ± 0.022; under setting [4], 0.177 ± 0.0052; under setting [5], 0.1415 ± 0.00091.

Regarding `CCCCC(CC)CN1CN(CC(CC)CCCC)CC(C)(N)C1` (stereo not given) [Hexetidine], the growth runs as follows: under setting [1], 0.259 ± 0.0085; under setting [2], 0.309 ± 0.0098; under setting [3], 0.228 ± 0.039; under setting [4], 0.161 ± 0.014; under setting [5], 0.187 ± 0.0073.

Take `CN(C)CCCOc1nn(Cc2ccccc2)c2ccccc12` [Benzydamine hydrochloride]: the growth reads like this: under setting [1], 0.224 ± 0.012; under setting [2], 0.25 ± 0.0088; under setting [3], 0.167 ± 0.0029; under setting [4], 0.112 ± 0.0038; under setting [5], 0.146 ± 0.0037.

As for `Cc1ccsc1/C=C/C1=NCCCN1C` [Morantel tartrate], the growth worked out at 0.306 ± 0.0079 under setting [1]; 0.252 ± 0.0038 under setting [2]; 0.204 ± 0.012 under setting [3]; 0.176 ± 0.0069 under setting [4]; 0.1525 ± 0.00097 under setting [5].

In the case of `CC(=O)S[C@@H]1CC2=CC(=O)CC[C@]2(C)[C@H]2CC[C@@]3(C)[C@@H](CC[C@@]34CCC(=O)O4)[C@H]12` [Spironolactone], the growth is 0.0986 ± 0.051 under setting [1]; 0.0753 ± 0.0019 under setting [2]; 0.0921 ± 0.027 under setting [3]; 0.06897 ± 0.00051 under setting [4]; 0.112 ± 0.0019 under setting [5].

On to `CO[C@@H]1[C@@H](OC(N)=O)[C@@H](O)[C@H](Oc2ccc3c(O)c(NC(=O)c4ccc(O)c(CC=C(C)C)c4)c(=O)oc3c2C)OC1(C)C` [Novobiocin sodium salt], for which the growth came out at 0.0437 ± 0.0029 under setting [1]; 0.0409 ± 0.0007 under setting [2]; 0.0461 ± 0.0025 under setting [3]; 0.0415 ± 0.00082 under setting [4]; 0.0423 ± 0.00026 under setting [5].

`Nc1c2c(nc3ccccc13)CCCC2O` (racemic) [Hydroxytacrine maleate (R,S)]: the growth by setting is: under setting [1], 0.264 ± 0.028; under setting [2], 0.257 ± 0.0076; under setting [3], 0.202 ± 0.025; under setting [4], 0.176 ± 0.0061; under setting [5], 0.144 ± 0.0023.

Consider `CCOC(=O)c1ccc(N)cc1` [Benzocaine], for which the growth was found to be 0.324 ± 0.02 under setting [1]; 0.263 ± 0.0073 under setting [2]; 0.213 ± 0.011 under setting [3]; 0.182 ± 0.0029 under setting [4]; 0.1551 ± 0.0012 under setting [5].

For the origin of these results see the supplement of paper PMC9262897, “Low-cost anti-mycobacterial drug discovery using engineered E. coli” (Nature Communications, 2022).
